Values joined by “and” are separate entries in the source; they are usually repeats but may differ in a detail not shown here. Equal entries are not always repeated. Records with an inconclusive call do not appear. More than one record can exist for a structure, and the calls need not agree. Active and inactive are the calls of the source. The call rests on the fitted dose curve; in most records, active means well fitted inhibition curve with a large enough effect; inconclusive means small, poorly fitted or top-dose-only effect; inactive means no such curve, though single readings can be large or run the other way.
target: Cytochrome P450 2C19 (Homo sapiens) (UniProt P33261); test: qHTS Assay for Inhibitors and Substrates of Cytochrome P450 2C19 (AID 899); conditions: recombinant CYP2C19, luciferin-H EGE luminescence; series mostly up to 57.1 µM; activity, negative = inhibition: at the top concentration; further: nearly all actives have a fitted effect of over 60% in size
Sequence (P33261 whole entry, looked up): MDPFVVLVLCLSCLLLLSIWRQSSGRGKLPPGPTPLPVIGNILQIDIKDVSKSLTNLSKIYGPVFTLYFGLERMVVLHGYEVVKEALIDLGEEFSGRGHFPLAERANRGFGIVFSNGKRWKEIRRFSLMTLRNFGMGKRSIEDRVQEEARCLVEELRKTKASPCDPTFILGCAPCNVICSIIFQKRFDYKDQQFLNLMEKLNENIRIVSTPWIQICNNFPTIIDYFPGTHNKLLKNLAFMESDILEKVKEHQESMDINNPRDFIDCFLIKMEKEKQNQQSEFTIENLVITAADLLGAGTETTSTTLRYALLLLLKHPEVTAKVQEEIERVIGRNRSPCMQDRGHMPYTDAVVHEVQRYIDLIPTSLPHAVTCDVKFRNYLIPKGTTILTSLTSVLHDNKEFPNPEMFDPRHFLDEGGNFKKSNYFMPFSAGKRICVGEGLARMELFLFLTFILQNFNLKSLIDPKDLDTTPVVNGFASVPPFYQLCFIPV
Protocol: NIH Molecular Libraries Screening Centers Network [MLSCN]
NIH Chemical Genomics Center [NCGC]
The P450 gene superfamily is involved in the metabolism and clearance of xenobiotics. This assay used human CYP2C19 to measure the hydroxylation of ethylene glycol ester of 6' deoxyluciferin (Luciferin-H EGE; […]) to luciferin. The luciferin is then measured by luminescence after the addition of a luciferase detection reagent. Luciferin-H EGE concentration in the assay was equal to its KM for CYP2C19. Inhibitors and some substrates limit the production of luciferin, and decrease measured luminescence.
NCGC Assay Protocol Summary:
Two uL of enzyme and substrate mix (final concentrations: 5nM CYP2C19, 10uM Luciferin-H EGE, 50mM KPO4) were dispensed into a white, solid bottom 1536-well microtiter plate. 23nL of compound was transferred by a pin tool. The plate was incubated at 37C for 10 min. Two uL of an NADPH regeneration solution (Promega supplied reagent) was dispensed and the reaction was allowed to continue for 60 min at 37C. Then the reaction was stopped by reconstituted luciferin detection buffer. After another 20 min of incubation the plate was read on the ViewLux (Perkin Elmer) at 60 sec exposure and 2x2 binning. This protocol was carried out with Promega-Glo reagents and further information can be found at http://www.promega.com/tbs/tb325/tb325.pdf. Data were normalized to the to AC100 inhibition (57uM ketoconazole).
Keywords: P450, CYP2C19, Luciferase, MLSMR, MLSCN, NIH Roadmap, qHTS, NCGC
On the % scale 0 is the no-effect control and ±100 the full control effect; potency means the concentration at half of the fitted maximal effect.

SMILES | activity, negative = inhibition | Potency
N[C@@H](Cc1c[nH]c2ccc(O)cc12)C(=O)O | 13.8% (inactive) | 
NC(=O)OCC(COC(N)=O)c1ccccc1 | 31.4% (inactive) | 
CCC1(c2ccccc2)C(=O)NCNC1=O | 34.4% (inactive) | 
Cn1c(=O)c2c(ncn2C)n(C)c1=O |  | inactive
CCOC(=O)c1ncn2c1CN(C)C(=O)c1cc(F)ccc1-2 | 14.4% (inactive) | 
CN1C(C(=O)Nc2ccccn2)=C(O)c2ccccc2S1(=O)=O |  | inactive and 6.31 µM (active)
COC(=O)Nc1nc2ccc(C(=O)c3cccs3)cc2[nH]1 | -17% (inactive) | 
CN(C)CCCN1c2ccccc2CCc2ccc(Cl)cc21 |  | inactive
O=c1[nH]cc(F)c(=O)[nH]1 | 50.2% (inactive) | 
Clc1ccc2c(c1)C(N1CCNCC1)=Nc1ccccc1O2 | 1.38% (inactive) | 
COc1nc(C)nc(Cl)c1NC1=NCCN1 | 59.7% (inactive) | 
CS(=O)(=O)Nc1ccc([N+](=O)[O-])cc1Oc1ccccc1 | -19.2% (inactive) | 
O=C1N(c2ccccc2)c2ccccc2C1(Cc1ccncc1)Cc1ccncc1 |  | 3.16 µM (active) and 199 nM (active)
O=c1c(-c2ccc(O)cc2)coc2cc(O)cc(O)c12 |  | inactive and 20 µM (active)
Clc1ccccc1C(c1ccccc1)(c1ccccc1)n1ccnc1 |  | 10 µM (active)
COc1ccc2c(c1)c(CC(=O)O)c(C)n2C(=O)c1ccc(Cl)cc1 | -19.9% (inactive) | 
Cc1cc(C(C)(C)C)c(O)c(C)c1CC1=NCCN1 | 2.2% (inactive) | 

— PubChem BioAssay (NCATS)
